D2 PAM-1 = D2 dopamine receptor (human) potentiation; HEK293 T-REx D2, calcium flux, EC20 dopamine potentiation; potentiation, % at 10 µM; hit rate 0.34% among 340,000;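 active = potentiation over 3 SD above the plate norm, cut at about 30% in these data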; also: 0% is about no effect
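Calcium flux readout, no-wash dye, 1 read/s. Inducible HEK293 Trex D2 line, overnight 30 C. Compound alone 180 s (agonist flags), then EC20 dopamine, another 180 s to score potentiation.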
D2 ag-1 = agonists of human D2 dopamine receptor (beta-arrestin). hit rate 0.084% among 360,000. activation, % (no concentration beside the values). AID 624465. DiscoveRx PathHunter D2 beta-arrestin, luminescence, 90 min; 100% = 57 uM dopamine signal. P14416; in the data active = activation above about 40%; inconclusive = between about 15% and that limit
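DiscoveRx PathHunter D2 beta-arrestin cells (2,100/well) attached overnight, then compound-stimulated 90 min at 37 C in HBSS/10 mM HEPES/0.1% Tween-20 buffer; beta-galactosidase complementation read by luminescence after 1 h at ambient temperature. Dopamine 57 uM final (EC100) as control.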
D2 antagonist = antagonizes the human D2 dopamine receptor | HEK293 TREx D2 cells, calcium flux, dopamine EC80 | inhibition, % at 10 µM | P14416 | hit rate 2% among 340,000; in the data active = inhibition above about 30%; inactive = below that, where a call was filed; also: 0% is about no effect
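Measurement of antagonist activity uses fluorescent calcium dye in inducible HEK293 T-REx D2 cells: 10 s baseline, compound addition with 180 s read, EC80 dopamine addition with a further 180 s read.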
D2 ag-2 = D2 dopamine receptor (human) agonism | P14416 | HEK293 T-REx D2 cells, calcium flux agonist mode | activation, % at 2 µM | hit rate 0.53% among 340,000 | AID 485358;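 active = activation over 3 SD above normal in the single-dose calcium agonist read, cut at about 30% in these data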; also: 0% is about no effect
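In this primary screen, compounds producing a positive calcium signal within 180 s of addition to tetracycline-induced, force-coupled HEK293 Trex D2 cells are flagged; cells are dye-loaded with a no-wash calcium kit beforehand.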
D2 PAM-2 = potentiates the human D2 dopamine receptor allosterically; P14416; DiscoveRx D2 beta-arrestin cells, luminescence, 90 min; 100% = 57 uM dopamine signal; potentiation, % (test concentration not listed); hit rate 0.23% among 360,000; AID 624464; in the data active = potentiation above about 50%; inconclusive = mostly about 30% to 49%
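PathHunter D2 cells, attached overnight at 37 deg C, received compound in DMSO plus dopamine at EC20 (50 nM final) for 90 min at 37 deg C. Beta-arrestin recruitment was read as luminescence after 1 h with detection reagent at ambient temperature.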
D3 arrestin ag = D3 receptor agonism confirmed, beta-arrestin readout; shares compounds with D2 ag-2; DiscoveRx D3 beta-arrestin cells, luminescence, 90 min; Potency, µM (series often up to 76.9 µM), for the others: at the top dose activation, hits mostly activators; hit rate 4% among 2,300;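 also: potency is read from the fitted curve at half-maximal effect; 100% = dopamine control response; nearly all actives have a fitted effect of over 70% in size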
Target sequence (P35462 whole entry, looked up): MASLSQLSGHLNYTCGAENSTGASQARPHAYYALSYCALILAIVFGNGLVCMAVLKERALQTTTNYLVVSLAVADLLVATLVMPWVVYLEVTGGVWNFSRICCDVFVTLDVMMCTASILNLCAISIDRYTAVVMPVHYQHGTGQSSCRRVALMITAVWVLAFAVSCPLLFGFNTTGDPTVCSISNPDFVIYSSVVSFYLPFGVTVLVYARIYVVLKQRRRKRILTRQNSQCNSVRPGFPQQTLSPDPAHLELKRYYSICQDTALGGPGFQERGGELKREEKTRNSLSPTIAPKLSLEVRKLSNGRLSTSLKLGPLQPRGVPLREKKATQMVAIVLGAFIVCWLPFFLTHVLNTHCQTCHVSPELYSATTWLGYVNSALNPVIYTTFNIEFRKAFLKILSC
D2 ag-3 = counter-screen for D3 agonists: human D2 dopamine receptor agonism; AID 720507; DiscoveRx PathHunter D2 beta-arrestin, luminescence, 90 min; response scale: percent relative to full dopamine signal; shares compounds with D2 ag-2; Potency, µM (series often up to 76.9 µM), for the others: at the highest dose activation, most hits filed as activators; hit rate 5.9% among 2,300; also: potency is read from the fitted curve at half-maximal effect; % of control where 0% means no effect; nearly all actives have a fitted effect of over 70% in size
* hit, by the source's call; ? = inconclusive; . = not tested or not shown. Shown are actives, neighbours in structure and some others; about 2.4% of the full set was active somewhere. Unless noted, calls follow the shape of the dose curve; as a rule, active = well fitted activation curve with a large enough effect; inconclusive = small, poorly fitted or top-dose-only effect; inactive = flat fitted curve, though single readings scatter.

SMILES	D2 PAM-1	D2 ag-1	D2 antagonist	D2 ag-2	D2 PAM-2	D3 arrestin ag	D2 ag-3
CN1CCCN(Cc2nc(-c3ccc(Cl)cc3)no2)CC1	8	-1	11	1	-14	.	.
O=C(Cc1csc(Nc2nc(=S)[nH]c3ccccc23)n1)NCCCN1CCN(c2ccccc2F)CC1	-19	13	67*	47*	-28	9%	15%
Cc1cc(NC(=O)c2cc(-c3ccc(F)cc3)on2)nn1Cc1ccc(Cl)cc1	-9	.	.	1	.	.	.
O=C(c1cccs1)N1CCC(N2CCN(c3ccccc3)CC2)CC1	-25	?	54*	85*	1	7.1µM*	?
CCN(C(=O)CSc1nc2ccccc2n1CC(=O)N(C)C1CCCCC1)c1ccccc1	2	.	.	.	.	.	.
CC1=NN(C(N)=S)C(=O)C1N=Nc1ccccc1C(=O)O (stereo not given)	.	-1	.	.	-5	1%	-3%
O=C(c1ccco1)N1CCN(Cc2ccc(Br)cc2)CC1	-20	58*	80*	79*	?	?	16µM*
CC1(NC(=S)Nc2ccc3ccccc3c2)CCS(=O)(=O)C1 (stereo not given)	-22	2	37*	1	3	-1%	0%
Cc1cc(NC(=O)c2ccccc2Cl)no1	26	-4	13	0	2	.	.
Cc1ccc(C2C=C(c3ccccc3)Nc3nc(NS(=O)(=O)c4ccc(C)cc4)nn32)cc1 (stereo not given)	-4	.	.	2	.	.	.
Cn1c(O)c(/C=C2\C=Nc3ccccc32)sc1=Nc1ccc(C(=O)O)cc1	1	-1	-9	0	-4	.	.
C=CCC1Cc2c(cccc2[N+](=O)[O-])C(CC=C)N1 (stereo not given)	-13	?	36*	50*	?	?	22µM*
CC(=O)c1ccc2noc(-c3ccc(Cl)cc3)c2c1	-3	?	-16	-1	?	.	.
CCOCCCn1c(=S)[nH]c2cc(C(=O)NCCN(CC)CC)ccc2c1=O	-12	9	.	.	1	-8%	12%
CCOC(=O)C1CCN(Cc2cn(C)nc2-c2ccc(Oc3ccccc3)cc2)CC1	-8	5	20	18	-5	-12%	9%
O=C(NCC(c1ccco1)N1CCN(c2ccccc2)CC1)C(=O)NC1CCCC1 (stereo not given)	-8	7	-4	2	-3	24%	11%
O=C(CCCN=C1NS(=O)(=O)c2ccccc21)Nc1ccc(Cl)cc1	-16	-2	6	0	-14	.	.
Cc1ccc(C(=O)CN2CCN(c3ccccn3)CC2)c(C)c1	.	?	.	.	4	?	?
CCOC(=O)c1c(C)oc2c1cc(NS(=O)(=O)c1ccc(C)cc1)c1ccccc12	-11	.	.	-1	.	.	.
CC(=O)Nc1ccc(C(=O)COC(=O)c2c(C)noc2C)c(F)c1	-4	1	-37	-1	-24	.	.
O=C(Nc1ccccc1C(F)(F)F)C(O)(c1ccccc1)C1CCCCC1 (stereo not given)	-8	-3	3	1	-10	-12%	-2%
CCCN(CC(=O)Nc1ccc(Cl)cc1Cl)C(=O)CC(NC(C)=O)c1ccccc1 (stereo not given)	0	-4	-10	0	-48	.	.
COc1cccc(-c2c(C(=O)N/N=C/c3cccs3)nnn2-c2nonc2N)c1	23	-7	21	3	-4	-13%	-5%
CCN(c1ccccc1)S(=O)(=O)c1ccc(NC(=O)c2cc(=O)c3cc(C)cc(C)c3o2)cc1	1	.	.	.	.	.	.
O=C(C[n+]1ccccc1)Nc1cc(C(F)(F)F)ccc1Cl	4	-2	2	-1	-44	.	.
COc1cccc(-n2cc(CNC(=O)C3CCC(=O)N(C4CC4)C3)cn2)c1 (stereo not given)	2	8	19	0	3	-2%	5%
Cc1csc(NC(=O)c2cnc3ccccc3n2)n1	19	-2	-17	25	-2	-16%	1%

Screens: PubChem, National Center for Advancing Translational Sciences (NCATS)
